Tau fibril FP: tau fibrillization inhibition (FP) | P10636 | K18 P301L tau heparin fibrillization, Alexa594 FP, 6 h | Potency, µM (doses to about 57.7 µM), without a hit: top-dose activity, negative = inhibition, usual class: inhibitors | 280,000 compounds, 0.39% hits | AID 1468; note: potency is the fitted concentration of half-maximal effect; nearly all actives have a fitted effect of over 55% in size
Target sequence (P10636 561-689 P618L limits assumed): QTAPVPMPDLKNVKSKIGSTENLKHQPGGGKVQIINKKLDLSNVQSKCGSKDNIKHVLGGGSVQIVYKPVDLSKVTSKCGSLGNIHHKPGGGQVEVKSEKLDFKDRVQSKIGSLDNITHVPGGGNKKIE
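Human K18 P301L fragment (15 uM unlabeled plus 0.24 uM Alexa 594-labeled) in 100 mM sodium acetate pH 7 with compound, aggregation induced by 20 uM heparin for 6 hr at 37 C. ThT (30 uM) added for 1 hr, then Alexa 594 FP read.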
Tau ThT inhib: inhibitors of human tau fibril formation, thioflavin T binding; 270,000 compounds, 2.1% hits; recombinant tau K18 P301L, heparin-induced fibrillization, ThT fluorescence; AID 1460; P10636; Potency, µM (titrated, usually from 57.4 µM), for inactives: at the top dose activity, negative = inhibition, hits mostly inhibitors; note: potency is the fitted concentration of half-maximal effect; nearly all actives have a fitted effect of over 55% in size
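Fibril formation assay: tau K18 P301L at 15 uM with trace Alexa 594 label, heparin inducer 20 uM, pH 7 sodium acetate buffer, 37 C for 6 hr; endpoint ThT signal.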
Tau fluor cs: counter-screen for tau fibril formation inhibitors | Potency, µM (top dose mostly 57.7 µM), without a hit: at the highest dose activity change, negative = decrease | 280,000 compounds, 0.93% hits | tau K18 P301L Alexa594 fluorescence, heparin fibrillization; note: potency is the fitted concentration of half-maximal effect; nearly all actives have a fitted effect of over 55% in size
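Human tau K18 P301L (15 uM unlabeled, 0.24 uM Alexa 594-labeled) in 100 mM sodium acetate pH 7 with 20 uM heparin, 6 hr at 37 C. ThT 30 uM added, 1 hr ambient; Alexa 594 FP and total fluorescence read at 555/632 nm.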
KDM4E inh: inhibitors of human JMJD2E histone demethylase; B2RXH2; 230,000 compounds, 1.6% hits; JMJD2E catalytic domain, FDH-coupled NADH fluorescence (FDH is formaldehyde dehydrogenase); Potency, µM (series often up to 57.1 µM), inactives show at the highest dose activity change, negative = inhibition, usual class: inhibitors; active = well fitted inhibition curve with a large enough effect, not every such curve was filed as active; inconclusive = small, poorly fitted or top-dose-only effect, or another doubt; inactive = no such curve, though single readings can be large or run the other way;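 note: potency is the fitted concentration of half-maximal effect; 0% = wells with enzyme and -100% = buffer wells without enzyme; nearly all actives have a fitted effect of over 50% in size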
NPSR antag: antagonists of human neuropeptide S receptor cAMP signaling | CHO-NPSR cells, cAMP TR-FRET, antagonist mode | Potency, µM (doses to about 38.3 µM), for the others: at the top dose activity change, negative = inhibition, hits mostly inhibitors | 220,000 compounds, 1% hits | AID 1461; note: potency is the fitted concentration of half-maximal effect; nearly all actives have a fitted effect of over 50% in size
Target sequence (Q6W5P4 whole entry, looked up): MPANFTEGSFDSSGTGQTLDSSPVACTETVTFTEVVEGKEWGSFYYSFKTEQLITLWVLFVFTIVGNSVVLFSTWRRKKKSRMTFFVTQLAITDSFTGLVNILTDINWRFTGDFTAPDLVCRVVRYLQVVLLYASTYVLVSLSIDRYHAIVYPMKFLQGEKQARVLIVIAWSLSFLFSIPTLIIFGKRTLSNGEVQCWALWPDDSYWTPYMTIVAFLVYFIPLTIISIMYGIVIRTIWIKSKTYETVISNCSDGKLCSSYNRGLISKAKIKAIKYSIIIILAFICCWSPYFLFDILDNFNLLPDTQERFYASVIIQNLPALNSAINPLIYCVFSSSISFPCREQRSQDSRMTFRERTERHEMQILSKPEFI
PNC assembly inh: inhibitors of perinucleolar compartment assembly; PC3M PTB-GFP, PNC prevalence imaging, 16 h; hits give low values; activity change (PNC), negative = inhibition, % at 10 µM; 140,000 compounds, 3.1% hits;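 active = readout at or below -70, meaning at least 70% loss of cells showing the perinucleolar compartment, a nuclear body marking cancer cells; inconclusive = readout between -30 and a set limit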;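 note: plate controls were DMSO wells for no effect and camptothecin positive control wells for full effect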
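Read-out is percentage of cells bearing a perinucleolar compartment, from automated 20x imaging of fixed, Hoechst-stained PC3M PTB-GFP cells. Cells were seeded 4 h, then exposed 16 h to compound (23 nl of library stock) in duplicate plates.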
Numbers without * were called inactive; ? = inconclusive; / = no result given; [ ] = another dose, or the depositor's remark. Rows were chosen to be rich in hits. Some 5.1% of all compounds tested hit in one or more screens of this group. Unless noted, calls come from the whole dose curve; as a rule, active = well fitted curve in the direction sought with a large enough effect; inconclusive = small, poorly fitted or top-dose-only effect, or another doubt; inactive = no such curve, though single readings can be large; an effect the other way counts as inactive or inconclusive. Unless noted, % is set by controls: 0 for no effect and ±100 for the full control effect.

SMILES	Tau fibril FP	Tau ThT inhib	Tau fluor cs	KDM4E inh	NPSR antag	PNC assembly inh
CC1CCCN(C(=O)c2ccc(CSc3nc4ccncc4n3Cc3ccccc3)cc2)C1 (stereo unspecified)	9%	-14%	-12%	/	/	/
COC(=O)[C@@H]1C=C[C@H](C)[C@H](CCOc2ccccc2)O1	1%	-5%	-2%	12%	/	/
CCOC(=O)Cn1nnc(-c2ccccc2)n1	4%	1%	3%	6%	0%[46.1 µM]	-100*
CC(=O)c1sc(N/N=C\c2cccc(Br)c2)nc1C	5%	14%	13%	-8%	-1%	-85*
CC(=O)c1cc(-c2ccccc2)n(CC(=O)N2CCC(N3CCCCC3)CC2)c1C	2%	-10%	0%	-4%	7%[46.1 µM]	?
COc1ccc(NC(=O)NCCN2C(=O)C3C4C=CC(C4)C3C2=O)cc1 (stereo unspecified)	3%	-6%	-8%	13%	8%	-82*
Cc1cc2c(cc1NS(=O)(=O)c1cccc(C#N)c1)n(C)c(=O)c(=O)n2C	-3%	-9%	-2%	/	/	/
Cc1cccc2c1c1ccc3c(c1n2C)C(=O)C=CC3=O	8.9µM*	3.5µM*	4µM*[quencher]	3%	?	/
O=c1cc(N=Nc2ccc(Cl)cc2)[nH]c(=O)[nH]1	?	11µM*	?	?	?	/
Cc1cc(C)cc(NS(=O)(=O)c2ccc3[nH]cc(C(=O)NCc4ccco4)c(=O)c3c2)c1	?	0%	?	-9%	-28%[46.1 µM]	7
O=C(O)c1ccc(N2CCCCCC2)c(N2C(=O)c3ccccc3C2=O)c1	-1%	-6%	-5%	-2%	-18%[46.1 µM]	-4
COc1ccc(C(=O)O)c(O)c1OC	?	-8%	-19%	-14%	/	/
COc1cccc(NC(=O)Nc2nnc(CC(=O)Nc3ccccc3)s2)c1	13µM*	-3%	?	-29%	-10%	/
C/C(=N\N1C(=O)c2ccccc2NC1c1ccco1)c1ccccc1O (stereo unspecified)	-5%	-9%	-11%	22µM*	-38%	/
CCOC(=O)Cc1cc(C(=O)Nc2ccc(Br)cc2)sc1-c1ccc(C)cc1	?	?	-28%	/	/	/
Cc1nc(NC(=O)c2ccco2)sc1-c1csc(Nc2ccc(Cl)cc2Cl)n1	11%	?	?	?	-10%[46.1 µM]	66
CCC(C)(C)n1nnnc1C(c1ccc2ncccc2c1)N1CCN(Cc2ccc3c(c2)OCO3)CC1 (stereo unspecified)	-3%	-13%	-8%	-11%	7.9µM*	?
CCCCNS(=O)(=O)c1ccc2nc(SCC(N)=O)[nH]c2c1	7%	-2%	-4%	7%	11%	/
COC(=O)N/N=C/c1cn(CCCOc2ccccc2)c2ccccc12	2%	-6%	-5%	1%	13%	105
CCC1CN(C(=O)N2CCC(C(=O)NCCc3ccc(C)cc3)CC2)c2ccccc2O1 (stereo unspecified)	-14%	19%	?	/	/	/
CC(C)(C)NCCOCCOc1ccccc1-c1ccccc1	-2%	9%	2%	2%	2%[46.1 µM]	-106*
CCOC(=O)C1CCN(C(=O)CSc2ccc(Br)cc2)CC1	9%	-11%	-6%	2%	3%	/
Cc1cc2c(cc1S(=O)(=O)NCc1ccc(F)cc1)OCCN2C	3%	-14%	-13%	/	/	/
CCOc1ccc(-c2c(C)nn3c(C)c(C(=O)NCC(C)c4ccccc4)cnc23)cc1OCC (stereo unspecified)	?	?	-19%	/	/	/
CCC(=O)N1CCc2cc(Br)cc(S(=O)(=O)N3CCCCCC3)c21	0%	-3%	-11%	4%	-17%[46.1 µM]	-100*
SMILES	Tau fibril FP	Tau ThT inhib	Tau fluor cs	KDM4E inh	NPSR antag	PNC assembly inh
CCOC(=O)c1c(C)sc(-c2c(-c3ccccc3)[nH]c3[nH]c(=O)[nH]c(=O)c23)c1O	4%	?	6.3µM*[quencher]	/	/	/
O=C(Cn1cc(C(=O)C2CCCCC2)c2ccccc21)Nc1ccccc1Cl	-4%	-1%	-20%	/	/	/
CCc1cccc(NC(=O)c2ccc3c(c2)c(C)c(C)n3Cc2ccc(F)cc2)c1	-3%	-6%	-24%	/	/	/
Cc1cc(O)ccc1NC(=O)CCN1C(=O)c2ccc([N+](=O)[O-])cc2C1=O	-2%	3%	-4%	-1%	24%	-98*
CC(C)(C)C(=O)n1nc(-c2ccccc2)oc1=O	-12%	-9%	-5%	?	3%	-109*
COc1ccc(-c2cc(C)no2)cc1S(=O)(=O)N1CCN(c2ccc(C(C)=O)cc2)CC1	4%	-8%	-25%	/	/	/
COc1ccc(/C=N/Nc2ncccc2[N+](=O)[O-])c(OC)c1	1%	13µM*	?	-3%	-30%	/
Nc1ccc2nc3c(=O)n(CCc4ccccc4)c(=O)[nH]c3nc2c1	?	/	?	1.8µM*	-39%	/
CCOc1ccc(OC(=O)c2c(-c3ccccc3Cl)noc2C)cc1	?	-17%	-22%	/	/	/
NC(=O)c1sc(=S)n2c1[nH]c(=O)c1sccc12	1%	11µM*	-26%	-9%	-21%	/
CCc1ccc2oc(C(=O)Nc3c(C)n(C)n(-c4ccccc4)c3=O)cc(=O)c2c1	-11%	-7%	-11%	/	/	/
CC(C)OC(=O)/C(C#N)=C/c1ccc(-c2ccc(Cl)c(Cl)c2)o1	-11%	12%	-1%	/	/	/
CCOC(=O)c1cnc2ccc(Cl)cc2c1Nc1ccc(N2CCOCC2)cc1	-12%	16µM*	?	/	/	/
Cc1ccc(-c2noc(CNC(=O)c3ccccc3)n2)cc1	-5%	2%	-7%	/	/	/
COc1cccc(NC(=O)c2cc(CN3CCOCC3)on2)c1	-10%	-2%	-5%	/	/	/
CNC(=S)N/N=C(\C)c1ccc(N2CCOCC2)cc1	-5%	?	-18%	?	?	-112*
COc1cccc(/C=N/NC(=O)c2ccc(=O)[nH]n2)c1O	-3%	?	-16%	13µM*	-16%	/
CCOC(=O)c1sc(NC(=O)CSc2nc(C)cc(-c3ccccc3)n2)c(C#N)c1C	?	35µM*	?	-6%	-21%[46.1 µM]	-12
COc1ccc(CN2C(=O)N(c3ccc(F)cc3)C(=O)C2CC(=O)Nc2ccccc2)cc1 (stereo unspecified)	-13%	3%	-18%	/	/	/
O=C(Nc1ccc(S(=O)(=O)N(Cc2ccccc2)c2ccccc2)cc1)c1ccc(F)cc1	10µM*	8%	?	/	/	/
Cc1oc(C)c2c(=O)ccc3c(c12)OC(N)=C(C#N)C3c1ccccc1Cl (stereo unspecified)	?	20µM*	?	18µM*	10µM*	-22
Cn1cccc1-c1nc2ccc(NC(=O)c3cccs3)cc2[nH]1	6%	11µM*	?	-11%	-7%[46.1 µM]	?
